# Screens deposited in PubChem by National Center for Advancing Translational Sciences (NCATS).
# A selection: hits, their analogues and other compounds. The true share with any hit is near 3.4%.
# PLK1 PBD inh = PLK1 (human) polo-box domain binding inhibition. P53350. Plk1 PBD binding of FITC phosphopeptide, fluorescence polarization. Potency, µM, hits mostly inhibitors. actives 2.8% (n = 360,000); further: series mostly up to about 57 µM; nearly all actives have a fitted effect of over 65% in size
# PKM2 activator = increases activity of human pyruvate kinase M2. P14618. actives 0.34% (n = 260,000). Potency, µM (top dose mostly 57.5 µM), most hits filed as activators. purified PKM2, Kinase-Glo ATP luminescence, activation; response scale: 0% is enzyme alone, no compound; further: nearly all actives have a fitted effect of over 55% in size
#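 hPK-M2, >95% pure; 0.1 mM ADP / 0.5 mM PEP final; imidazole pH7.2 buffer w/ 7 mM MgCl2, 50 mM KCl; 1 h RT; Kinase-Glo lum. Intermediate enzyme activity for dual inhibitor/activator qHTS.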
# KAT2A inh = inhibitors of human GCN5L2 histone acetyltransferase | Potency, µM (series often up to 58.9 µM), usual class: inhibitors | actives 0.21% (n = 390,000) | GCN5L2 HAT assay, ThioGlo1 CoA-SH fluorescence
#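 GCN5L2 (20 nM) in 50mM HEPES pH 7.5, 0.1mM EDTA, 0.01% Tween-20 preincubated 15 min with compounds at room temperature. Reaction started with H3(1-25) 75uM, acetyl-CoA 70uM, ThioGlo1 50uM; CoA-thiol fluorescence (Ex340/Em540) read at 0 and 20 min.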
# GLS inh = blocks human kidney-isoform glutaminase activity. GLS enzymatic activity, qHTS titration. actives 0.21% (n = 410,000). Potency, µM (doses to about 45.5 µM), hits mostly inhibitors. AID 624170. O94925
#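 Assay buffer: 45 mM KH2PO4 pH 8.2, 0.02% Tween-20. hKGA acts on L-glutamine (1 mM solution added); product glutamate is reported by an oxidase/peroxidase Amplex Red coupling, with fluorescence taken at baseline and 30 min.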
# Mito fusion act = blocks mitochondrial division or promotes mitochondrial fusion. S. cerevisiae fusion-defective mutant growth rescue, CellTiterGlo 48 h. Potency, µM (highest dose often 46.1 µM), hits mostly activators. actives 0.23% (n = 320,000). AID 485298; further: nearly all actives have a fitted effect of over 45% in size
#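 Growth-rescue viability read-out: after 48 h at the non-permissive 37C in glycerol/ethanol YPEG, yeast mitochondrial fusion mutants are measured by CellTiterGlo luminescence; compounds (23 nl pinned per well) restoring growth score as division inhibitors or fusion activators.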
# VDR inhibitor = inhibitors of human vitamin D receptor; actives 0.93% (n = 400,000); Potency, µM, most hits filed as inhibitors; P11473; VDR-SRC2-3 peptide fluorescence polarization, 2 h
# Target sequence (P11473 whole entry, looked up): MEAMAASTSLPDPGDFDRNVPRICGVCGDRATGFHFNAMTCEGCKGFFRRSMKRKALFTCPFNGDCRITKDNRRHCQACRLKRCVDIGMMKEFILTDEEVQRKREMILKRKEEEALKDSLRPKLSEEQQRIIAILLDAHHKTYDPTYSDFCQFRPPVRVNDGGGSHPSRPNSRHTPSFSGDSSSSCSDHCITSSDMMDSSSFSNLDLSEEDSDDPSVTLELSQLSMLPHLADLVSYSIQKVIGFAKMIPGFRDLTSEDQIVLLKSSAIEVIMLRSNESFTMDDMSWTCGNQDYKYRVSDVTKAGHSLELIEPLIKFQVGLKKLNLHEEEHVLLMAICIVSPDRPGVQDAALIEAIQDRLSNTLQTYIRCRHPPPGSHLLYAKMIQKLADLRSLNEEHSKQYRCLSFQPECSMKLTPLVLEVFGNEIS
#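 Signal is fluorescence polarization, reporting how far test compounds block the interaction of VDR with the SRC2-3 coregulator peptide after a 2 h room-temperature incubation.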
# USP1-UAF1 confirm = USP1-UAF1 deubiquitinase inhibition validated; shares compounds with VDR inhibitor; Ub-Rhodamine cleavage, fluorescence kinetic read; actives 50% (n = 50); Potency, µM (series often up to 56.8 µM), usual class: inhibitors
# VDR confirm = confirmation of human vitamin D receptor inhibitors; shares compounds with VDR inhibitor; VDR-coactivator inhibition assay, qHTS confirmation; Potency, µM, usual class: inhibitors; actives 89% (n = 840)
# VDR FP fluor = VDR (human) coactivator binding inhibition, fluorescein polarization | shares compounds with VDR inhibitor | VDR-coactivator binding, fluorescein fluorescence polarization | Potency, µM (doses to about 57.1 µM), actives largely listed as inhibitors | actives 48% (n = 840) | AID 602200
# VDR bla = VDR (human) inhibition, cell-based beta-lactamase validation. Potency, µM (series often up to 46.1 µM), usual class: inhibitors. AID 602202. VDR beta-lactamase reporter cells, FRET ratio; cells co-treated with VDR agonist LG190178. actives 23% (n = 840). shares compounds with VDR inhibitor
# VDR cytotox = cell toxicity, VDR inhibitor hit counter-screen | shares compounds with VDR inhibitor | cytotoxicity counter-screen, cell viability, qHTS | Potency, µM (series often up to 48.3 µM), usual class: cytotoxic | actives 18% (n = 840); further: nearly all actives have a fitted effect of over 75% in size
# Numbers stand for hits; - = inactive; ? = inconclusive; . = no result shown; [ ] = another dose, or the depositor's remark. The call rests on the fitted dose curve; in most records, active means well fitted curve in the direction sought with a large enough effect; inconclusive means small, poorly fitted or top-dose-only effect, or another doubt; inactive means no such curve, though single readings can be large; an effect the other way counts as inactive or inconclusive.
SMILES,PLK1 PBD inh,PKM2 activator,KAT2A inh,GLS inh,Mito fusion act,VDR inhibitor,VDR confirm,VDR FP fluor,VDR bla,VDR cytotox,others
O=C(NCC(c1cccs1)S(=O)(=O)c1cccs1)c1ccc(F)c(F)c1 (stereo not given),.,.,-,-,.,-,.,.,.,.,
C/C(=C\c1ccc(C(=O)O)cc1)c1ccc2c(c1)C(C)(C)CCC2(C)C,27µM,.,-,-,?,-,.,.,.,.,USP1-UAF1 confirm=?
COc1ccc(-c2cc(C(F)(F)F)n3nc(-c4ccc(Cl)cc4)cc3n2)cc1OC,.,.,-,-,.,-,.,.,.,.,
O=C1NC(=O)/C(=C\c2ccccc2OCc2ccccc2)S1,?,-,-,-,-,-,.,.,.,.,
CCO/C=C1/C(=O)N(Cc2ccccc2)C(=O)c2ccccc21,?,-,-,-,-,-,.,.,.,.,
Cc1ccc(CNC(=O)CSc2nc3ccsc3c(=O)n2-c2ccc(C(=O)O)cc2)cc1,.,.,-,-,.,-,.,.,.,.,
C/C(N)=C(/C#N)C(=O)CSc1nc2ccccc2c(=O)n1-c1ccccc1C,-,-,-,-,-,-,.,.,.,.,
CCOc1cc(C(Nc2cc(C)ccn2)c2ccc3cccnc3c2O)ccc1OC (stereo not given),.,.,-,-,.,22µM,7.1,3.5µM,-,?,
CN(C)c1ccc(-n2cccc2/C=C/[N+](=O)[O-])cc1,-,-,-,-,-,35µM,13,8.9µM,?,?,
O=C(CSc1ncnc2sc3c(c12)CCCC3)NC1CCS(=O)(=O)C1 (stereo not given),?,.,-,-,.,-,.,.,.,.,
COC(=O)c1nn(-c2ccccc2)c(=O)cc1O,?,-,-,-,-,-,.,.,.,.,
C/C(=N\NC(=O)c1ccco1)c1ccc(NC(=O)C(F)(F)F)cc1,-,-,-,-,-,-,.,.,.,.,
Nc1ccc(C2=Nc3cccc4cccc(c34)N2)cc1,-,-,-,-,-,-,.,.,.,.,
O=C(/C=C/c1cc(Br)ccc1O)c1ccco1,27µM,-,-,-,-,25µM,27,?,?,?,
C[C@@H](N)CCCP(=O)(O)O,.,.,-,.,.,?,.,.,.,.,
COC1=C(OC)C(=O)c2ccccc2C1=O,.,.,-,.,26µM,35µM,.,.,.,.,USP1-UAF1 confirm=30µM
CCOc1cc(/C=C2\N=C(C)OC2=O)cc(Cl)c1OCC(=O)OC,-,.,.,-,.,44.7µM,9.47,?,-,-,
Cc1cc(C)cc(NC(=O)CNS(=O)(=O)c2ccc3nc(C)sc3c2)c1,.,.,-,-,.,-,.,.,.,.,
O=C(Nc1nnc(-c2ccccc2)s1)C1CCCN(C(=O)c2ccoc2)C1 (stereo not given),.,.,.,.,.,45µM,16,8.9µM,?,-,
Cc1cccn2c(=O)c3cc(S(=O)(=O)c4ccccc4)c(=N)n(CC4CCCO4)c3nc12 (stereo not given),-,-,-,-,-,-,.,.,.,.,
CC(=O)Oc1cccc(/C=c2\sc3nc(-c4ccco4)nn3c2=O)c1,?,-,-,-,-,?,11,?,-,-,
Cc1ccc2c(c1)C(O)(CC(=O)/C=C/C=C/c1ccccc1)C(=O)N2 (stereo not given),-,-,-,-,-,-,.,.,.,.,
O=C(/C=C/c1ccccc1F)c1cccc([N+](=O)[O-])c1,?,-,-,-,-,13µM,2.5,1.6µM,26µM,-,
Cc1ccc(N2NC(=O)/C(=C\c3cc4c(cc3[N+](=O)[O-])OCO4)C2=O)cc1C,9.5µM,?,-,?,-,50µM,12,?,?,-,
COc1ccc(OC)c(NC(=O)c2nc(S(=O)(=O)Cc3ccccc3F)ncc2Cl)c1,.,.,.,.,.,.,2.8,4µM,16µM,11µM,
SMILES,PLK1 PBD inh,PKM2 activator,KAT2A inh,GLS inh,Mito fusion act,VDR inhibitor,VDR confirm,VDR FP fluor,VDR bla,VDR cytotox,others
C=CCOC(=O)N[C@@H](c1cccs1)C(C(C)=O)C(C)=O,.,.,.,.,.,-,.,.,.,.,
Cc1ccc(C(=O)NC2(O)C(=O)c3ccccc3C2=O)cc1C,-,-,-,-,-,10µM,?,?,-,-,
Cc1cc(-c2nc3ncccc3o2)ccc1NC(=O)COc1cc(C)c(Cl)c(C)c1,.,.,-,-,.,-,.,.,.,.,
CC(C)CC(C(=O)NCC1CCN(Cc2ccc(F)cc2)CC1)N1Cc2ccccc2C1=O (stereo not given),.,.,-,-,.,-,.,.,.,.,
C=CCC(C)(O)c1ccccc1 (stereo not given),.,.,.,.,.,-,.,.,.,.,
C#CCOc1ccc(/C=C2/C(=O)ON=C2C)cc1Br,1.68µM,.,-,-,-,39.8µM,10.6,?,?,-,
N#Cc1c(Nc2ccccc2)s[nH]c1=O,-,-,-,-,-,?,7.5,-,-,-,
O=C(NC1(O)C(=O)c2ccccc2C1=O)c1ccc(C(F)(F)F)cc1,-,-,-,-,-,1.8µM,4.7,?,-,-,
O=C(O)c1ccc(C=C(c2nc3ccccc3s2)c2nc3ccccc3s2)cc1,30µM,-,-,-,-,?,13,16µM,23µM,-,
CCOc1cc(/C=C2/C(=O)ON=C2C)cc(Br)c1O,-,.,-,-,-,56.2µM,9.47,-,-,-,
COCC1=C(C(=O)OC(C)OC(=O)OC(C)C)N2C(=O)C(NC(=O)/C(=N/OC)c3csc(N)n3)[C@H]2SC1 (stereo not given in full),.,.,.,-,.,.,.,.,.,.,
C=CCn1cccc(/C=C/C(=O)c2ccc(C(C)(C)C)cc2)c1=S,-,-,-,-,-,?,7.1,7.1µM,?,?,
COC(=O)[C@H](COC(C)(C)C)NC(=O)O[C@@H]1C(=O)c2cc(Br)ccc2O[C@H]1c1ccc2c(c1)OCO2,.,.,.,.,.,-,.,.,.,.,
N#CC1=C(N)C(C#N)(C#N)[C@H](c2cccnc2)[C@H]2CN(C(=O)OCc3ccccc3)CC=C12,?,-,-,-,-,12.6µM,26.7,?,-,-,
CNc1ccc(Br)cc(C(=O)/C=C/c2cccc(Cl)c2Cl)c1=O,?,-,-,-,-,?,8.9,-,23µM,-,
